Results published in PubChem BioAssay (NCI).
This is part of a sample that, as a whole, favours compounds with a hit. Of some 83,000 tested, about 20% had one in any assay.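 Testing used 96-well plates and a 48-hour single-concentration exposure. Example: -40 means 40% of the starting cells died.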 Values without a mark were called inactive. Active and inactive are the calls of the source. The calls were made as follows: active = growth percent below 10; inactive = the rest.

Assays:
Test in all cases: NCI-60 one-dose screen, 48 h (100 = growth as untreated, 0 = no growth, -100 = all killed)
Conditions in all cases: 10 µM unless noted
HT29 colon = system: HT29 colon
SNB-75 CNS = system: SNB-75 CNS
SNB-19 CNS = system: SNB-19 CNS
U251 CNS = system: U251 CNS
PC-3 prostate = system: PC-3 prostate
SK-MEL-5 melanoma = system: SK-MEL-5 melanoma
LOX IMVI melanoma = system: LOX IMVI melanoma
SK-MEL-28 melanoma = system: SK-MEL-28 melanoma
UACC-62 melanoma = system: UACC-62 melanoma

| SMILES | growth (HT29 colon) | growth (SNB-75 CNS) | growth (SNB-19 CNS) [%] | growth (U251 CNS) | growth (PC-3 prostate) | growth (SK-MEL-5 melanoma) | growth (LOX IMVI melanoma) | growth (SK-MEL-28 melanoma) | growth (UACC-62 melanoma) |
| --- | --- | --- | --- | --- | --- | --- | --- | --- | --- |
| O=C(CSc1nc2ccc([N+](=O)[O-])cc2[nH]1)Nc1ccc([N+](=O)[O-])cc1 | 13.1% | 29.7% | 12.4 | 13.7% | 12.7% | -12.7% (active) | 23.5% | 30.7% | – |
| O=C(CSc1nc2sc3c(c2c(=O)n1-c1ccccc1)CCCCC3)N/N=C/c1cccc([N+](=O)[O-])c1 | 32.3% | 6.05% (active) | 83.6 | 49.1% | 38.5% | 67.6% | 76.5% | 74% | 65.9% |
| Nc1c(C(=O)Nc2ccccc2F)sc2nc3c(cc12)CCCC3 | 11.3% | 37.5% | 33.7 | 26.7% | 27.7% | 15.5% | 40.5% | 73.7% | 26.7% |
| COC1=CC(c2ccc[nH]2)=N/C1=C\c1[nH]c(C)c(C)c1CCC(=O)OCc1ccccc1 | 5.68% (active) | -2.99% (active) | 21 | -40.4% (active) | -27.2% (active) | – | -62.9% (active) | – | -54.7% (active) |
| CC(=O)N1N=C(c2ccc(Nc3nc(Nc4ccccc4)nc(Nc4ccccc4)n3)cc2)CC1c1cccc([N+](=O)[O-])c1 (configuration not stated) | 100% | 79.7% | 86.1 | 97.7% | 80.6% | 87.4% | 86.9% | – | 84% |
| CC(=O)c1c(C)nc2ccccc2c1/C=C/c1ccc(F)cc1 | 90.7% | 82.4% | 93 | 86.7% | 79.1% | 69.5% | 81.4% | 114% | – |
| CC(=O)N1N=C(c2ccc(Nc3nc(Nc4ccccc4)nc(Nc4ccccc4)n3)cc2)CC1c1ccccc1 (configuration not stated) | 103% | 90.8% | 84.3 | 92.6% | 80.5% | 78.4% | 89.4% | 111% | – |
| Cc1ccc(C)n1-c1ccccc1-n1c(C)ccc1C | 103% | 87.2% | 108 | 102% | 98.7% | 104% | 90.9% | 93.6% | 87.5% |
| O=c1c2cnn(-c3ccccc3)c2n2c(CN3CCOCC3)nnc2n1-c1ccccc1 | 74.9% | 98% | 106 | 89.4% | 78.2% | 102% | 96.9% | 107% | 98% |
| N#CC1=C(N)Oc2c(c(=O)[nH]c3ccc(Cl)cc23)C12C(=O)c1ccccc1C2=O | 108% | 76.5% | 91.6 | 99.4% | 91.6% | 95.9% | 99.6% | 104% | 89.4% |
| CCCNC(=O)Nc1ccc2cc3ccc(NC(=O)NCCC)cc3nc2c1 | 98.5% | – | 68.1 | 61.2% | 81.5% | 81.8% | 72.2% | 81.9% | 91.5% |
| COc1ccc(OC)c(-c2nc(SCC(=O)c3ccc(C#N)cc3)[nH]c(=O)c2C#N)c1 | 108% | 93.7% | 97.6 | 103% | 94.5% | 106% | 94.7% | – | 94.7% |
| CC(C)(Sc1cc(C(C)(C)C)c(OC(=O)CCCC(=O)O)c(C(C)(C)C)c1)Sc1cc(C(C)(C)C)c(OC(=O)CCCC(=O)O)c(C(C)(C)C)c1 | 26.9% | 68% | 29.6 | 14.4% | 36.2% | -3.74% (active) | 27.1% | 24.9% | -19.7% (active) |
| CCCCCOC(=O)c1c(C)[nH]c(/C=C2\N=C(c3ccc[nH]3)C=C2OC)c1C | -28% (active) | -28.1% (active) | 21.2 | -24.1% (active) | 12.3% | -100% (active) | -99.7% (active) | -45.8% (active) | -70.9% (active) |
| Cc1csc(Nc2nc(-c3ccccn3)nc(C(Cl)(Cl)Cl)n2)n1 | 68% | 90.1% | 80.9 | 62.2% | 91.1% | 86.2% | 49.4% | 87.6% | 84.3% |
| CC(C)=CCCC(C)c1ccc(C)c2c1OCN(CCCCCO)C2 (configuration not stated) | 27.2% | 85.6% | 88.8 | 83.8% | 66.6% | 91.7% | 77.6% | 115% | 82.8% |
| O=C(/C=C(/C=C/c1ccc2[nH]ccc2c1)OB(F)F)/C=C/c1ccc2[nH]ccc2c1 | -55.7% (active) | – | 12.9 | -84.1% (active) | -6.64% (active) | 12.2% | -64.3% (active) | 22% | -21.5% (active) |
| Cn1cc(-c2csc(-c3cn(C(=O)OC(C)(C)C)c4ccc(Br)cc34)n2)c2ccnc(Cl)c21 | 88.5% | 2.34% (active) | 44 | 45.3% | 44.2% | – | 89.1% | 94.7% | 96.1% |
| CCOC(=O)C1=C(N)Oc2c(sc3c(F)cccc23)C1c1ccc(O)cc1 (configuration not stated) | 30.7% | 31.3% | 48.9 | 37.9% | 26% | – | 36.4% | 46% | 26.3% |
| Fc1cccc(Oc2ccc(Nc3ncnc4ccc(OCCCN5CCOCC5)cc34)cc2Cl)c1 | 18.2% | 77.2% | 63.3 | 47.4% | 63.8% | 32.3% | 21.6% | 68.4% | 71.6% |
| COc1ccc(C2CC(c3ccc(Nc4nc(Nc5ccccc5)nc(Nc5ccccc5)n4)cc3)=NN2C(C)=O)cc1 (configuration not stated) | 101% | 89.8% | 88.7 | 88.1% | 86.4% | 83.5% | 103% | 109% | 94.3% |
| O=C(Nc1cccc(Cl)c1)Nc1cccc(Cn2c(=O)[nH]c3ccc(Oc4ncccn4)cc3c2=O)c1 | 38.8% | 57.8% | 55.6 | 31.3% | 36.5% | – | 49.7% | 59.1% | 49.3% |
| N#CC1=C(c2ccccc2)Nc2c(c(-c3ccc(Cl)cc3)nn2-c2ccccc2)C12C(=O)Nc1ccc(Cl)cc12 (configuration not stated) | 47.8% | 6.22% (active) | 70.5 | 64% | 51% | 87.5% | 77.5% | 90.8% | 66% |
| CC(=O)Oc1ccc(N2C(=O)C(Cl)=C(Nc3cccc(C(F)(F)F)c3)C2=O)cc1 | 104% | 95.1% | 93 | 97.4% | 96.3% | 105% | 88.7% | 101% | 87.8% |
| CC(C)c1ccc(Cc2cnc(NC(=O)c3cc(Br)cs3)s2)cc1 | 7.43% (active) | -3.65% (active) | 42.9 | 18.6% | 26.7% | 10.1% | 41.3% | 53.5% | – |
| COc1ccccc1CNc1c2ccccc2nc2ccccc12 | 17.7% | 63.5% | 35.8 | 38.6% | 43.2% | 59.2% | 18.9% | 80% | 60.5% |
| COc1cc(-c2csc(NC(=O)c3ccc(N4CCOCC4)c(C(F)(F)F)c3)n2)cc(OC)c1OC | 43.2% | 57.2% | 62.6 | 47.3% | 11% | -6.45% (active) | 23.1% | 36.6% | -6.31% (active) |
| COc1cc2ncnc(Nc3ccc(F)c(Cl)c3)c2cc1OCC(=O)N1CCN(c2ccccc2)CC1 | 90.4% | 83.7% | 85.9 | 98.9% | 90.6% | 95% | 93.7% | 113% | 92.8% |
| CCN1C(=O)N(CC)C2C1NN=c1s/c(=C\c3ccccc3F)c(=O)n12 (configuration not stated) | 1.76% (active) | 10.8% | 31 | 1.71% (active) | 25.1% | -21.1% (active) | 15.8% | 61.2% | 34.4% |
| N#Cc1ccc(O)c(C2=NCC(c3cccc(Oc4ccccc4)c3)O2)c1 (configuration not stated) | 13.8% | 51.7% | 22.3 | 3.98% (active) | 31.4% | 32.7% | 23% | 37.5% | -1.59% (active) |
